Source: PubChem BioAssay AID1488 (Vanderbilt High Throughput Screening Facility, 2009)
The campaign covered roughly 1,700 compounds. About 310 (18%) were called active. Not shown: some 25% with an inconclusive outcome.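 The calls were made as follows: active = fluorescence change differs from the solvent-only DMSO control mean at a set confidence level in both duplicate runs; inconclusive = differs from solvent-only control mean in just one of two runs; inactive = the rest.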 The full list was thinned out, with actives kept by preference.

Each molecule was assayed against Muscarinic acetylcholine receptor M1 (Rattus norvegicus) (UniProt P08482) (assay: direct agonism at rat M1 receptor – CHO-M1 cells, Fluo-4 calcium, duplicate retest, confirmation (AID 1488;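 also: an EC20 dose of acetylcholine follows compound addition during the same imaging run; raw fluorescence intensity difference in instrument units with no normalization to controls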)). Conditions: Fluo-4 calcium fluorescence, agonist mode, at 10 µM, actives lie on both sides.
Chain of Muscarinic acetylcholine receptor M1 (Rattus norvegicus) (P08482 whole entry, looked up): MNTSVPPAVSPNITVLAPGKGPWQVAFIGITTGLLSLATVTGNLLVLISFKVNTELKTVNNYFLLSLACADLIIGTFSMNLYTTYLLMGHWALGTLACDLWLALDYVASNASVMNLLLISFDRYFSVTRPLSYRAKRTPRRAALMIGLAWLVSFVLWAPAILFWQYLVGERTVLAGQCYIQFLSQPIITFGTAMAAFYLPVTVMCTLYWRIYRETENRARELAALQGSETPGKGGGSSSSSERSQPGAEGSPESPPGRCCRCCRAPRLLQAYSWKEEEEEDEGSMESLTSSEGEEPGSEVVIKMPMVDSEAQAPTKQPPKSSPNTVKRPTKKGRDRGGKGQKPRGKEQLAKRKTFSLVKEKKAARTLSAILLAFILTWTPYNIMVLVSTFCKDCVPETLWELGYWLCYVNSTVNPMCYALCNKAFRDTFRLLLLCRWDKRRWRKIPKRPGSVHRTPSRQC

Question: `O=C(CSc1nc2ccccc2o1)N1CCN(c2ccc(Cl)cc2)CC1` was tested. Which fluorescence change (max-min) did it give?
Answer: -34.5 (active)

Question: For `Cc1ccc(S(=O)(=O)Nc2ccc3ncccc3c2)cc1`, which fluorescence change (max-min) is on record?
Answer: 17.4 (inactive)

Question: Which fluorescence change (max-min) does the source give for `O=C1c2ccccc2-c2ncnc3c(N4CCOCC4)cc(N4CCOCC4)c1c23` here?
Answer: -15.7 (inactive)

Question: With `c1cnn(-c2cc(N3CCOCC3)ncn2)c1` as the molecule, how does the fluorescence change (max-min) read?
Answer: -19 (inactive)

Question: How did the fluorescence change (max-min) turn out when `CCOC(=O)c1cc2n(c1N)-c1ccccc1C2=O` was run?
Answer: 1700 (active)

Question: How did the fluorescence change (max-min) turn out when `CCOc1ccc2nc(N3CCCN(C(=O)Nc4ccccc4C)CC3)c(C#N)cc2c1` was run?
Answer: 282 (active)

Question: `Cc1ccc2oc(=O)c3cnn(CC(=O)N4CCN(c5ccccn5)CC4)c3c2c1` was tested. Which fluorescence change (max-min) did it give?
Answer: -16.8 (inactive)

Question: For `COc1ccccc1N1CCN(C(=O)c2c(-c3c(Cl)cccc3Cl)noc2C)CC1`, which fluorescence change (max-min) is on record?
Answer: -19.2 (inactive)

Question: Which fluorescence change (max-min) does the source give for `O=C(Nc1ccccc1N1CCN(C(=O)c2ccccc2)CC1)c1ccc2c(c1)OCO2` here?
Answer: -2.28 (inactive)

Question: How did the fluorescence change (max-min) turn out when `O=C(NCc1ccccn1)c1ccc2nc(-c3ccco3)c(-c3ccco3)nc2c1` was run?
Answer: 28.5 (inactive)

Question: With `Cc1cccn2c(=O)c3cc(C#N)c(=NC(=O)c4cccnc4)n(CC4CCCO4)c3nc12` (stereo not given) as the molecule, how does the fluorescence change (max-min) read?
Answer: 310 (active)

Question: `O=C(Nc1nc(-c2ccc3c(c2)OCO3)cs1)c1ccncc1` was tested. Which fluorescence change (max-min) did it give?
Answer: -8.33 (inactive)

Question: `O=C(NCCC1=CCCCC1)C1CCN(Cc2cnn(-c3ccccc3)c2-n2cccc2)CC1` was tested. Which fluorescence change (max-min) did it give?
Answer: -25.7 (active)

Question: `COc1ncnc2c1N=C1CC(C)(C)CC(N)=C1S2` was tested. Which fluorescence change (max-min) did it give?
Answer: 175 (active)

Question: `COc1ccccc1Cc1nc(-c2ccc(C)cc2)no1` was tested. Which fluorescence change (max-min) did it give?
Answer: -14 (inactive)

Question: How did the fluorescence change (max-min) turn out when `Cc1nc(CNS(=O)(=O)c2ccc(Oc3ccccc3)cc2)cs1` was run?
Answer: -2.69 (inactive)

Question: `CC(C[N+](C)(C)C)OC(N)=O` (stereo not given) was tested. Which fluorescence change (max-min) did it give?
Answer: 389 (active)

Question: With `COc1ccccc1NC1=NC(c2ccc(Cl)cc2)N=C(N)N1` (stereo not given) as the molecule, how does the fluorescence change (max-min) read?
Answer: -28.2 (active)

Question: With `CCN=C1SC(CC(=O)Nc2ccc(C)cc2)C(=O)N1CC` (stereo not given) as the molecule, how does the fluorescence change (max-min) read?
Answer: -26.1 (active)

Question: `Cc1cc2cc(CN(Cc3cccs3)Cc3nnnn3CC3CCCO3)c(=O)[nH]c2cc1C` (stereo not given) was tested. Which fluorescence change (max-min) did it give?
Answer: 7.46 (inactive)

Question: For `CCOc1nc(-c2ccc(OC)cc2)ccc1-c1noc(-c2cc(OC)c(OC)c(OC)c2)n1`, which fluorescence change (max-min) is on record?
Answer: -5.3 (inactive)

Question: `O=C(COC(=O)CCc1c[nH]c(=O)[nH]1)Nc1ccccc1Cl` was tested. Which fluorescence change (max-min) did it give?
Answer: 13.2 (inactive)

Question: With `CCc1nc(Nc2ccc3nccnc3c2)c2oc3ccccc3c2n1` as the molecule, how does the fluorescence change (max-min) read?
Answer: -1.32 (inactive)

Question: With `CCN(CC)c1ccc2oc(=O)c(C)nc2c1` as the molecule, how does the fluorescence change (max-min) read?
Answer: 165 (active)

Question: How did the fluorescence change (max-min) turn out when `FC(F)(F)COc1nc(N2CCCCC2)nc(N2CCNCC2)n1` was run?
Answer: -8.96 (inactive)

Question: For `O=C(CSc1nnc(Cn2cnc3ccccc32)o1)c1ccccc1`, which fluorescence change (max-min) is on record?
Answer: -8.96 (inactive)

Question: `CC(NC(=O)CSc1nc2c(cc1C#N)CN(C)CC2)c1ccccc1` (stereo not given) was tested. Which fluorescence change (max-min) did it give?
Answer: 41.3 (inactive)

Question: Which fluorescence change (max-min) does the source give for `C(=N\n1cnnc1)/c1cccnc1` here?
Answer: -17.4 (inactive)

Question: Which fluorescence change (max-min) does the source give for `CCOC(=O)CSc1nc2c(sc(=S)n2CCc2ccccc2)c(=O)n1Cc1ccco1` here?
Answer: -34.1 (active)

Question: With `Cn1c(=O)c2c(nc(SCC(=O)Nc3ccccc3N3CCCCC3)n2C)n(C)c1=O` as the molecule, how does the fluorescence change (max-min) read?
Answer: -20.5 (inactive)

Question: How did the fluorescence change (max-min) turn out when `COc1cccc(-n2cc3c(c2-c2ccccc2)c(=O)n(C)c(=O)n3C)c1` was run?
Answer: -22.4 (inactive)

Question: For `CN1C(=O)c2ccc(NC(=O)c3c(F)c(F)c(F)c(F)c3F)cc2C1=O`, which fluorescence change (max-min) is on record?
Answer: 1.53 (inactive)

Question: Which fluorescence change (max-min) does the source give for `CCCN1CC=C2C(C#N)=C(N)C(C#N)(C#N)C(c3cc(OC)ccc3OC)C2C1` (stereo not given) here?
Answer: 85.5 (active)

Question: Which fluorescence change (max-min) does the source give for `CCN(CC)c1ccc2cc(C(=O)O)c(=O)oc2c1` here?
Answer: 153 (active)

Question: Which fluorescence change (max-min) does the source give for `Cc1nn2c(c1-c1ccccc1)N=C(c1ccco1)CC2c1ccccc1` (stereo not given) here?
Answer: 21.8 (inactive)

Question: `Cn1c(C(=O)NCCc2ccsc2)cc2c(=O)n(C)c3ccccc3c21` was tested. Which fluorescence change (max-min) did it give?
Answer: -12.8 (inactive)

Question: How did the fluorescence change (max-min) turn out when `CC1CCCC(C)N1C(=O)CN1CCN(c2nc(-c3ccc(F)cc3)cs2)CC1` (stereo not given) was run?
Answer: -5.14 (inactive)

Question: How did the fluorescence change (max-min) turn out when `Cc1cc(NC(=O)COc2ccc(Cl)cc2Cl)n(CCC#N)n1` was run?
Answer: -3.95 (inactive)

Question: Which fluorescence change (max-min) does the source give for `O=C(Cn1cc(C(=O)c2cccs2)c2ccccc21)NCc1cccs1` here?
Answer: -4.9 (inactive)

Question: Which fluorescence change (max-min) does the source give for `CCOc1ccc(NC(=O)N2CC=C(n3c(=O)[nH]c4ccccc43)CC2)cc1` here?
Answer: -24 (inactive)

Question: For `O=C(O)c1ccc(COCC(F)(F)F)cc1`, which fluorescence change (max-min) is on record?
Answer: -6.5 (inactive)

Question: With `Cc1ccc(C(=O)COc2cccc(NC(=O)c3ccco3)c2)cc1` as the molecule, how does the fluorescence change (max-min) read?
Answer: 131 (active)

Question: Which fluorescence change (max-min) does the source give for `CC(=O)Nc1ccc(NC(=O)CN2CCCC(C)C2)c(Cl)c1` (stereo not given) here?
Answer: -10.1 (inactive)

Question: With `COC(=O)c1ccc(CSc2nc3ccccc3c(=O)n2-c2cccc(OC)c2)o1` as the molecule, how does the fluorescence change (max-min) read?
Answer: -9.69 (inactive)

Question: For `N#CC1=C(N)Oc2c(sc3ccccc23)C1c1ccco1` (stereo not given), which fluorescence change (max-min) is on record?
Answer: 140 (active)

Question: How did the fluorescence change (max-min) turn out when `COc1ccc(CCNC(=O)c2ccco2)cc1` was run?
Answer: -16.3 (inactive)

Question: Which fluorescence change (max-min) does the source give for `c1n[nH]c(NCc2ccc3c(c2)OCO3)n1` here?
Answer: -9.45 (inactive)

Question: How did the fluorescence change (max-min) turn out when `COCCNC(=O)C(c1ccc(C)o1)N(Cc1cccs1)C(=O)c1snc(C(N)=O)c1N` (stereo not given) was run?
Answer: -1.36 (inactive)

Question: How did the fluorescence change (max-min) turn out when `O=C(c1ccccc1)c1ccc(OC(=O)N2CCCC2)cc1` was run?
Answer: -8.75 (inactive)

Question: How did the fluorescence change (max-min) turn out when `CCOc1ccc2[nH]c(=O)c(CN(Cc3nnnn3Cc3ccccc3)CC3CCCO3)cc2c1` (stereo not given) was run?
Answer: 19.2 (inactive)

Question: With `Fc1ccc2[nH]c3c(N4CCSCC4)ncnc3c2c1` as the molecule, how does the fluorescence change (max-min) read?
Answer: 6.07 (inactive)

Question: How did the fluorescence change (max-min) turn out when `CCOc1cc(N2CCOCC2)c(OCC)cc1NC(=O)COc1cccc2cccnc12` was run?
Answer: -14.8 (inactive)

Question: For `CC(C)OCCCNc1ncnc2c1[nH]c1ccc(F)cc12`, which fluorescence change (max-min) is on record?
Answer: 51.6 (active)

Question: With `c1ccc2c(c1)OCC(CNc1ncnc3nc[nH]c13)O2` (stereo not given) as the molecule, how does the fluorescence change (max-min) read?
Answer: 512 (active)

Question: With `O=C(NCCc1ccc2c(c1)OCCO2)c1cc2ccccc2o1` as the molecule, how does the fluorescence change (max-min) read?
Answer: 25 (inactive)

Question: For `O=C(Nc1cccc(NC(=O)N2CCN(c3ccccc3)CC2)c1)N1CCN(c2ccccc2)CC1`, which fluorescence change (max-min) is on record?
Answer: 1.01 (inactive)

Question: For `O=C(CC1Nc2ccccc2NC1=O)Nc1ccccc1` (stereo not given), which fluorescence change (max-min) is on record?
Answer: -7.08 (inactive)

Question: How did the fluorescence change (max-min) turn out when `CC(=O)OC(C)C[N+](C)(C)C` (stereo not given) was run?
Answer: 529 (active)

Question: For `CCOC(=O)C1CCCN(Cc2nc(N)nc(Nc3ccc(C)cc3)n2)C1` (stereo not given), which fluorescence change (max-min) is on record?
Answer: 127 (active)

Question: How did the fluorescence change (max-min) turn out when `CC(C)(C)c1cc(CN2CCN(CCC#N)CC2)cc(C(C)(C)C)c1O` was run?
Answer: 23.3 (inactive)

Question: `COc1ccc(C(C(O)C(=O)c2c[nH]c3ccccc23)N2CCN(c3ccccc3)CC2)cc1` (stereo not given) was tested. Which fluorescence change (max-min) did it give?
Answer: -11.7 (inactive)

Question: For `COc1cccc2c(C)c(C(=O)O)[nH]c12`, which fluorescence change (max-min) is on record?
Answer: 4.27 (inactive)

Question: `COc1ccc2nc(N3CCCC(O)C3)c(C#N)cc2c1` (stereo not given) was tested. Which fluorescence change (max-min) did it give?
Answer: 206 (active)

Question: How did the fluorescence change (max-min) turn out when `CCOc1cc(-c2nc3cc(C)ccn3c2NCC2CCCO2)ccc1O` (stereo not given) was run?
Answer: -30.6 (active)

Question: How did the fluorescence change (max-min) turn out when `O=C(CSc1nnc(-c2ccco2)n1Cc1ccccc1)NC(=O)NCc1ccco1` was run?
Answer: -3.05 (inactive)
